Tb PYK inh: qHTS of Trypanosoma Brucei Inhibitors; actives 0.12% (n = 410,000); Potency, µM (highest dose often 76.8 µM), for inactives: top-dose activity, negative = inhibition, most hits filed as inhibitors; AID 624173, 2012; TbPYK enzyme, Kinase-Glo Plus ATP luminescence, 45 min; active means well fitted curve in the direction sought with a large enough effect; inconclusive means small, poorly fitted or top-dose-only effect, or another doubt; inactive means no such curve, though single readings can be large; an effect the other way counts as inactive or inconclusive; further: potency means the concentration at half of the fitted maximal effect; on the % scale 0 is the no-effect control and ±100 the full control effect; nearly all actives have a fitted effect of over 50% in size
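TbPYK + substrate in 50 mM TEA pH 7.2, 100 mM KCl, 10 mM MgCl2, 0.05% BSA, 0.01% Tween-20; cpd pinned; ADP 130 uM final; 45 min RT; Kinase-Glo Plus 10 min; luminescence endpoint.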
Cycloheximide cs: Cycloheximide Counterscreen for Small Molecule Inhibitors of Shiga Toxin. cell reporter, cycloheximide protein synthesis inhibition counterscreen. max response, %. actives 12% (n = 300,000); in the data active means max response mostly above about 13%, no sharp cut-off; inactive means mostly below about 14%; further: read at 38.3 µM for the half of the compounds with a filed dose; 0% is about no effect
LmPK inh: qHTS Assay for Inhibitors of Leishmania Mexicana Pyruvate Kinase (LmPK); purified LmPK, Kinase-Glo ATP luminescence, 1 h; Potency, µM (series often up to 57.5 µM), inactives show top-dose activity change, negative = inhibition, usual class: inhibitors; actives 0.37% (n = 290,000); AID 1721, 2009; active means well fitted curve in the direction sought with a large enough effect; inconclusive means small, poorly fitted or top-dose-only effect, or another doubt; inactive means no such curve, though single readings can be large; an effect the other way counts as inactive or inconclusive; further: potency means the concentration at half of the fitted maximal effect; on the % scale 0 is the no-effect control and ±100 the full control effect
Target sequence (Q27686 whole entry, looked up): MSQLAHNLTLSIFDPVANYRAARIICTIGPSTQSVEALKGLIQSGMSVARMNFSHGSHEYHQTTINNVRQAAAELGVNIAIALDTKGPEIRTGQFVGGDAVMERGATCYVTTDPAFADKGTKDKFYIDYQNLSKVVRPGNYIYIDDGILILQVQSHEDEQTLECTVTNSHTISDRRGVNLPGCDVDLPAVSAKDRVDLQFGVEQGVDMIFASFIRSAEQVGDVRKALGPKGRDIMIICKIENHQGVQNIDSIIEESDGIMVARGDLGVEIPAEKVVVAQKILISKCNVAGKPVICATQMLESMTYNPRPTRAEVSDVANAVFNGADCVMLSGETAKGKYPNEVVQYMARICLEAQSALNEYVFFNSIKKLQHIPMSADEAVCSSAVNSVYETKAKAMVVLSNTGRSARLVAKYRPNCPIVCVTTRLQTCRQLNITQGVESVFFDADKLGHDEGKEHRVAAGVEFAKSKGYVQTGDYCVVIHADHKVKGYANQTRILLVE
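Purified LmPK (0.1 nM) with 0.5 mM PEP and 0.1 mM ADP in imidazole buffer pH 7.2 with MgCl2/KCl, 1 h at room temperature. ATP formed was read by luciferase luminescence and normalized to no-enzyme and uninhibited controls.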
SARS PLP yeast: qHTS of Yeast-based Assay for SARS-CoV PLP. actives 0.19% (n = 330,000). S. cerevisiae expressing SARS-CoV PLpro, growth rescue. Potency, µM (highest dose often 32.9 µM), for inactives: at the highest dose activity, positive = growth rescue, most hits filed as activators. AID 485353, 2010; further: potency means the concentration at half of the fitted maximal effect; 0% is about no effect; nearly all actives have a fitted effect of over 55% in size
NS1 inh: qHTS Assay for Inhibitors of Influenza NS1 Protein Function; Potency, µM (series often up to 46.1 µM), inactives show top-dose activity, positive = more growth; actives 0.4% (n = 270,000); further: potency means the concentration at half of the fitted maximal effect; actives are rising curves; nearly all actives have a fitted effect of over 50% in size
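OD600 was taken as the measure of yeast growth restored by compound in an NS1-expressing S. cerevisiae strain. Cells had been washed out of glucose medium and diluted 1:100 into galactose -URA medium, pH 6.0.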
Shiga inhibitor: A qHTS for Small Molecule Inhibitors of Shiga Toxin; Vero cells, Shiga toxin protein synthesis inhibition reporter; inhibition, % at 38.7 µM; actives 9.2% (n = 290,000); in the data active means inhibition mostly above about 28%, no sharp cut-off; inactive means mostly below about 43%; further: 0% is about no effect
Starred values were filed as active, the others as inactive; ? = inconclusive; . = no result shown; [ ] = dose if it differs, or a comment. The entries come from a sample that favours hits as a whole. Unless noted, the call rests on the fitted dose curve.

SMILES	Tb PYK inh	Cycloheximide cs	LmPK inh	SARS PLP yeast	NS1 inh	Shiga inhibitor
COc1ccc(N2CC(NC(=O)COc3ccc4ccccc4c3)CC2=O)cc1 (configuration not stated)	2%	.	.	.	.	.
CCOC(=O)c1c(S(=O)(=O)N2CCC(C(=O)Nc3ccc(OCC)cc3)CC2)c(C)n(C)c1C	1%	.	.	.	.	.
CSCC[C@H](NC(=O)N1C[C@H]2C[C@@H](C1)c1cccc(=O)n1C2)C(=O)Nc1ccc(NC(C)=O)cc1	-5%	-2	2%	-4%	8%	-2
CC1(C(=O)NC2CCCC2)CCC(=O)N1CCOc1ccccc1 (configuration not stated)	6%	.	.	.	.	.
O=S(=O)(c1cccs1)N1CN(Cc2ccc(Cl)cc2)c2nc3ccccc3nc21	3%	15*	1%	4%	-3%	10
COc1ccc2nc(NC(=O)c3sc4nc(C)cc(C)c4c3N)sc2c1	-4%	36*	2%	1%	12%	76*
CC(C)(C)c1ccc(-c2ncccc2O)cc1	3%	32*	-6%	-5%	-40%	69*
COc1ccc(NC(=O)C/C(C)=N/NC(=O)c2ccco2)c([N+](=O)[O-])c1	6%	19*	-1%	-3%	9%	93*
COC(=O)N1C(c2ccccc2)=Cc2ccccc2C1CC(C)=O (configuration not stated)	.	.	-7%[11.5 µM]	.	.	.
Cc1ccc(NC(=O)CSCC(=O)OCc2cc(=O)oc3cc(O)ccc23)c(C)c1	-2%	.	.	-2%	.	.
O=C(CCCCl)Oc1ccc2cc(-c3ccc4ccccc4n3)c(=O)oc2c1	-4%	20*	3%	-14%	1%	9
Cc1ccccc1CS(=O)(=O)Cc1ccc(C(=O)NCc2ccc(F)cc2)o1	-3%	.	.	.	.	.
Nc1nc(-c2ccccc2)[nH]c(=O)c1N	2%	26*	5%	4%	21%	30*
COc1ccc(-c2cc3nc4ccccc4n3c(N)c2C#N)cc1	4%	29*	1%	-7%	-58%	56*
Cc1occc1-c1nnc(SCC(=O)c2ccc(Cl)cc2)n1C	-8%	13	-2%	-8%	-10%	36
CCn1cnc2c([N+](=O)[O-])c(NS(=O)(=O)c3ccc(C)cc3)ccc21	0%	.	.	27%	.	.
CC(=O)Nc1ccc(C(=O)OCc2ccc(F)cc2)cc1	-4%	12	1%	-5%	-55%	35
Cc1cc(C)cc(NC(=O)CCc2ccc(C)o2)c1	-7%	22	2%	-4%	1%	23
Cc1ccc2cc(CN(C)C(=O)c3cccc(Cl)c3)c(=O)[nH]c2c1	2%	.	.	.	.	.
COc1ccccc1Nc1nc(-c2sc(N)nc2C)cs1	-2%	14*	-2%	-7%	4%	12
Cc1ccccc1-n1c(-c2cccnc2)n[nH]c1=S	?	-2	11µM*	.	2%	-11
Cc1cc(Oc2ccc(C(C)(C)C)cc2)nc(N2CCOCC2)n1	-8%	-4	5%	7%	-4%	-5
O=C(NCc1ccc2c(c1)OCO2)c1cccc([N+](=O)[O-])c1	-10%	1	-7%	-5%	2%	-5
O=C(Cc1ccc(Br)cc1)NCc1ccccc1	-16%	19*	-2%	-1%	13%	22
Cc1ccc(OCc2cc(C(=O)N3CCCC(O)C3)no2)cn1 (configuration not stated)	0%	20*	-12%	?	-7%	23*
SMILES	Tb PYK inh	Cycloheximide cs	LmPK inh	SARS PLP yeast	NS1 inh	Shiga inhibitor
O=C(Nc1ccc(F)c(Cl)c1)c1nsc(Cl)c1Cl	1%	47*	?	0%	-4%	82*
C1CCN=C(Nc2nc3c(s2)CCCC3)CC1	4%	39*	-7%	1%	-4%	120*
CC(C)CNc1oc(-c2ccccc2Cl)nc1C#N	2%	14*	-3%	-2%	-45%	29*
Cc1ccccc1/C=N/Nc1nc2ccccc2[nH]1	2%	49*	2%	-10%	.	76*
O=C(CCN1CCC(c2ccccc2)C1)c1ccc2c(c1)OCCO2 (configuration not stated)	-19%	13*	-1%	1%	10%	19
CCOc1ccc(CCNC(=O)C2CCN(c3ncnc4c3nc3n4CCCCC3)CC2)cc1	4%	.	.	.	.	.
Cc1ccc(-c2nc(-c3ccccn3)no2)cc1[N+](=O)[O-]	7%	37*	14µM*	1%	-2%	55*
COc1cccc(/C(O)=C2/C(=O)C(=O)N(CCN3CCOCC3)C2c2cccs2)c1 (configuration not stated)	2%	23*	-4%	-1%	1%	20
CN(Cc1nc2ccccc2c(=O)[nH]1)C(=O)c1cc(-c2ccc(Br)cc2)nc2ccccc12	5%	.	.	.	.	.
CC(C)c1ccc(CNc2nc(-c3ccco3)nn2C(=O)c2ccc([N+](=O)[O-])cc2)cc1	-1%	.	.	.	.	.
Cc1nn2c(-c3ccccc3)ccnc2c1Br	-4%	-2	-5%	0%	-4%	4
Cc1ccc(C(=O)/C=C/c2cc(C#N)n(C)c2C)cc1	3%	35*	10%	-4%	-1%	80*
N/C(=N\OC(=O)Cc1ccc(Cl)cc1)c1cccnc1	11%	15*	-1%	-5%	-25%	-23
O=C(Nc1cnc2ccccc2c1)c1ccncc1	1%	73*	1%	-9%	-15%	183*
Cc1ccc2cccc(OCC(=O)N3CCc4ccccc43)c2n1	8%	-2	0%	4%	.	-3
O=C(/C=C/c1ccc(Cl)cc1Cl)Nc1cccc(S(=O)(=O)NC2=NCCCCC2)c1	4%	26*	1%	-5%	-3%	13*
O=C(c1cccs1)N1CCN(Cc2nc(-c3ccccc3)no2)CC1	-2%	.	.	.	.	.
COc1ccc2cc3cc(C(=O)N4CC(C)CC(C)C4)oc3nc2c1 (configuration not stated)	0%	19	-13%	-3%	-13%	23
CCc1ccc(OCc2nc(-c3ccc(OC)c(OC)c3)no2)c(Br)c1	0%	.	.	.	.	.
CCOc1cc(S(=O)(=O)NCc2ccco2)c(OCC)cc1-n1cnnn1	-4%	34*	1%	0%	-6%	76*
O=C(COc1ccc(F)cc1)OCc1cc(=O)n2nc(-c3cccs3)sc2n1	-1%	.	.	.	.	.
COc1ccc(-c2cnnc(N/N=C/c3ccc(O)c(O)c3)n2)cc1	-7%	30*	-1%	28%	3%	32
